PubChem BioAssay (EPA / NIEHS)
Several values for one entry are separate records, joined by “and”; a condition that tells them apart may be missing. Equal values may be shown once. A structure can be active in one record and inactive in another. Activity calls are given as the source filed them. How the source made its calls: active means hit-call score of the fitted dose curve at least 0.9, where 1 is the maximum; inactive means score below 0.9.

Legend:
[1] = read-out: Interleukin-8 (IL8), CXCL8 (gene 3576); assay: BSK_MyoF_IL8: BioMAP Diversity Plus: MyoF Assay for Interleukin-8 (IL8) Biomarker Activity (AID 2284261); settings: primary human lung fibroblasts
In short: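 Human lung fibroblast (MyoF system) cultures dosed for 24 h, then IL-8 measured by ELISA. Response taken relative to DMSO; parallel SRB total-protein staining for cytotoxicity.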

CD90, THY1 (gene 7070) = assay: BSK_BF4T_CD90: BioMAP Diversity Plus: BF4T Assay for CD90 Biomarker Activity (AID 2284262); settings: primary human bronchial epithelial cells with fibroblasts
In short: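 CD90 levels by ELISA after 24 h treatment of human bronchial epithelial cell/dermal fibroblast cultures, analysed versus DMSO. Overt cytotoxicity checked in parallel cultures by sulforhodamine B staining.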

[2] = read-out: Interleukin-8 (IL8), CXCL8 (gene 3576); assay: BSK_BF4T_IL8: BioMAP Diversity Plus: BF4T Assay for Interleukin-8 (IL8) Biomarker Activity (AID 2284263); settings: primary human bronchial epithelial cells with fibroblasts
In short: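 Human bronchial epithelial cells with dermal fibroblasts co-culture; IL-8 measured by ELISA 24 hours after dosing, fitted vs DMSO. Cytotoxicity tracked in parallel cultures by SRB total-protein staining.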

[3] = read-out: Interleukin-1 alpha (IL1a), IL1A (gene 3552); assay: BSK_BF4T_IL1a: BioMAP Diversity Plus: BF4T Assay for Interleukin-1 alpha (IL1a) Biomarker Activity (AID 2284264); settings: primary human bronchial epithelial cells with fibroblasts
In short: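 ELISA read-out of IL-1α from bronchial epithelial cell/dermal fibroblast co-cultures 24 h after compound addition. Increases scored against DMSO negative control. Cytotoxicity monitored by sulforhodamine B staining of parallel cultures.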

Decorin, DCN (gene 1634) = assay: BSK_MyoF_Decorin: BioMAP Diversity Plus: MyoF Assay for Decorin Biomarker Activity (AID 2284265); settings: primary human lung fibroblasts
In short: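 Human lung fibroblast cultures were dosed for 24 h, and decorin was then measured by ELISA. Parallel cultures were stained with sulforhodamine B for total protein as a cytotoxicity check. Gain of signal was fitted relative to DMSO.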

[4] = BSK_MyoF_SRB: Viability Assessment in the BioMAP Diversity Plus: MyoF Assay (AID 2284267); settings: primary human lung fibroblasts;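 further: total protein by SRB absorbance in parallel cultures as cytotoxicity measure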
In short: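 Cytotoxicity read-out: after 10% TCA fixation, parallel human lung fibroblast cultures were stained with 0.1% SRB at 24 h post-dosing and read at 560 nm; DMSO served as baseline.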

[5] = read-out: Matrix Metallopeptidase 1 (MMP1), MMP1 (gene 4312); assay: BSK_MyoF_MMP1: BioMAP Diversity Plus: MyoF Assay for Matrix Metallopeptidase 1 (MMP1) Biomarker Activity (AID 2284268); settings: primary human lung fibroblasts
In short: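 Human lung fibroblast primary cells; MMP1 measured by ELISA 24 h after dosing, fitted in the positive direction relative to DMSO. Parallel SRB staining (0.1%, after 10% TCA fixation, 560 nm) assesses overt cytotoxicity.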

[6] = read-out: TIMP metallopeptidase inhibitor 1 (TIMP1), TIMP1 (gene 7076); assay: BSK_MyoF_TIMP1: BioMAP Diversity Plus: MyoF Assay for TIMP metallopeptidase inhibitor 1 (TIMP1) Biomarker Activity (AID 2284269); settings: primary human lung fibroblasts
In short: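 ELISA read-out of TIMP-1 from primary human lung fibroblast cultures 24 h after compound dosing; gain of signal relative to DMSO vehicle baseline defines activity.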

[7] = read-out: Matrix Metallopeptidase 1 (MMP1), MMP1 (gene 4312); assay: BSK_BF4T_MMP1: BioMAP Diversity Plus: BF4T Assay for Matrix Metallopeptidase 1 (MMP1) Biomarker Activity (AID 2284270); settings: primary human bronchial epithelial cells with fibroblasts
In short: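 MMP-1 quantified by ELISA in primary human bronchial epithelial/dermal fibroblast co-cultures, 24 hours post-dosing, with DMSO as baseline; parallel sulforhodamine B staining (560 nm) tracks overt cytotoxicity.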

[8] = read-out: Matrix Metallopeptidase 3 (MMP3), MMP3 (gene 4314); assay: BSK_BF4T_MMP3: BioMAP Diversity Plus: BF4T Assay for Matrix Metallopeptidase 3 (MMP3) Biomarker Activity (AID 2284271); settings: primary human bronchial epithelial cells with fibroblasts
In short: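 MMP-3 level read by ELISA after 24 h chemical exposure of bronchial epithelial cell/dermal fibroblast co-cultures, fitted upward relative to DMSO. Parallel cultures stained with 0.1% SRB after TCA fixation gauge overt cytotoxicity.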

[9] = read-out: Tissue plasminogen activator (tPA), PLAT (gene 5327); assay: BSK_BF4T_tPA: BioMAP Diversity Plus: BF4T Assay for Tissue plasminogen activator (tPA) Biomarker Activity (AID 2284272); settings: primary human bronchial epithelial cells with fibroblasts
In short: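 tPA level quantified by ELISA at 24 h post-treatment in bronchial epithelial/dermal fibroblast co-cultures, gain of signal scored against DMSO baseline. Parallel cultures stained with 0.1% SRB (560 nm) to flag overt cytotoxicity.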

[10] = read-out: Plasminogen Activator Inhibitor-1 (PAI1), SERPINE1 (gene 5054); assay: BSK_BF4T_PAI1: BioMAP Diversity Plus: BF4T Assay for Plasminogen Activator Inhibitor-1 (PAI1) Biomarker Activity (AID 2284273); settings: primary human bronchial epithelial cells with fibroblasts
In short: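 PAI-1 levels quantified by ELISA 24 h post-dosing in bronchial epithelial cell plus dermal fibroblast cultures. Signal gain referenced to DMSO baseline. Sulforhodamine B total-protein staining of parallel wells checked cytotoxicity.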

[11] = BSK_BF4T_SRB: Viability Assessment in the BioMAP Diversity Plus: BF4T Assay (AID 2284274); settings: primary human bronchial epithelial cells with fibroblasts
In short: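 Cytotoxicity measured as total protein: cells fixed with 10% TCA, stained with 0.1% SRB, read at 560 nm. Bronchial epithelial/dermal fibroblast co-culture, 24 h after dosing, with positive-direction fitting relative to DMSO.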

[12] = read-out: urokinase Plasminogen Activator (uPA), PLAU (gene 5328); assay: BSK_BF4T_uPA: BioMAP Diversity Plus: BF4T Assay for urokinase Plasminogen Activator (uPA) Biomarker Activity (AID 2284275); settings: primary human bronchial epithelial cells with fibroblasts
In short: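 uPA levels measured by ELISA at 24 hours in BF4T cultures (bronchial epithelial cells plus dermal fibroblasts) and compared with DMSO; cytotoxicity tracked in parallel cultures by sulforhodamine B staining.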

[13] = read-out: Matrix Metallopeptidase 9 (MMP9), MMP9 (gene 4318); assay: BSK_BF4T_MMP9: BioMAP Diversity Plus: BF4T Assay for Matrix Metallopeptidase 9 (MMP9) Biomarker Activity (AID 2284276); settings: primary human bronchial epithelial cells with fibroblasts
In short: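 MMP-9 levels were measured by ELISA after 24 h exposure of bronchial epithelial cell/dermal fibroblast co-cultures, with DMSO as baseline. Parallel cultures were stained with 0.1% SRB after TCA fixation, read at 560 nm, to flag overt cytotoxicity.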

[14] = read-out: Interleukin-8 (IL8), CXCL8 (gene 3576); assay: BSK_IMphg_IL8: BioMAP Diversity Plus: IMphg Assay for Interleukin-8 (IL8) Biomarker Activity (AID 2284277); settings: primary human endothelial cells with macrophages
In short: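 IL-8 levels were measured by ELISA 24 h after dosing in primary human venular endothelial cell–macrophage cultures, referenced to DMSO; parallel SRB staining monitored overt cytotoxicity.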

[15] = read-out: Intercellular Adhesion Molecule 1 (ICAM1), ICAM1 (gene 3383); assay: BSK_BE3C_ICAM1: BioMAP Diversity Plus: BE3C Assay for Intercellular Adhesion Molecule 1 (ICAM1) Biomarker Activity (AID 2284278); settings: primary human bronchial epithelial cells
In short: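 ICAM-1 quantified by ELISA and fitted against DMSO baseline, 24 h post-dosing in BE3C cultures of primary human lung bronchial epithelial cells. Cytotoxicity checked in parallel cultures by total protein SRB staining.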

[16] = read-out: Interferon-inducible T-cell alpha chemoattractant (ITAC), CXCL11 (gene 6373); assay: BSK_BE3C_ITAC: BioMAP Diversity Plus: BE3C Assay for Interferon-inducible T-cell alpha chemoattractant (ITAC) Biomarker Activity (AID 2284279); settings: primary human bronchial epithelial cells
In short: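 ELISA read-out of I-TAC after 24 h chemical dosing of human lung primary bronchial epithelial cells; gain-of-signal fit vs DMSO baseline. Parallel SRB total-protein staining (0.1% SRB, 10% TCA fixation, 560 nm) assessed cytotoxicity.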

[17] = read-out: Interleukin-8 (IL8), CXCL8 (gene 3576); assay: BSK_BE3C_IL8: BioMAP Diversity Plus: BE3C Assay for Interleukin-8 (IL8) Biomarker Activity (AID 2284280); settings: primary human bronchial epithelial cells
In short: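 Primary human bronchial epithelial cells (BE3C system) were exposed to test chemical for 24 h, and IL-8 levels were then measured by ELISA. Activity was fitted in the positive (gain-of-signal) direction against a DMSO negative-control baseline.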

Measured: AC50

C=CC(=O)OCC(F)(F)C(F)(F)C(F)(F)C(F)(F)COC(=O)C=C
inactive: CD90, THY1 (gene 7070) | [2] | [5] | [7] | [10] | [11] | [12] | [13] | [14]
active: [1] 19.5 µM and 13.8 µM | [2] 30 µM | [3] 30 µM and 46.8 µM | Decorin, DCN (gene 1634) 15.7 µM and 17 µM | [4] 17.1 µM and 18.2 µM | [6] 14.1 µM and 18.7 µM | [8] 55.4 µM and 6.99 µM | [9] 8.21 µM and 9.07 µM | [12] 30 µM | [13] 18.2 µM | [15] 26.3 µM and 25.9 µM | [16] 45.3 µM and 39.4 µM | [17] 7.98 µM and 7.77 µM

O=C(Cl)C(F)(F)C(F)(F)C(F)(F)C(F)(F)C(F)(F)C(F)(F)C(F)(F)C(F)(F)F
active: [3] 45.4 µM and 45.6 µM and 56.8 µM | [4] 26 µM and 21.7 µM and 20.3 µM | [7] 55.2 µM | [9] 28 µM and 22.9 µM and 20.9 µM | [11] 30 µM and 50.1 µM | [12] 46 µM and 48 µM and 44.8 µM | [13] 46.1 µM and 52.4 µM and 49.7 µM | [14] 6.67 µM and 5.95 µM and 19.6 µM | [15] 50.4 µM and 58.6 µM and 57.1 µM | [16] 48.3 µM and 46.7 µM and 48.2 µM | [17] 30 µM and 43.4 µM and 38.6 µM
inactive: [1] | CD90, THY1 (gene 7070) | [2] | Decorin, DCN (gene 1634) | [5] | [6] | [7] | [8] | [10] | [11]
